# Laboratory results as given in the supplement of paper PMC10105736.
# A number with no mark means an inactive call.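 Rule for the calls: active = MAPPIT score above the 99th percentile of random reference set scores in the same batch; inactive = at or below it.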
# B1: Dhfr (protein)
# chain: MLRFNLIVAVCENFGIGIRGDLPWRIKSELKYFSRTTKRTSDPTKQNAVVMGRKTYFGVPESKRPLPDRLNIVLSTTLQESDLPKGVLLCPNLETAMKILEEQNEVENIWIVGGSGVYEEAMASPRCHRLYITKIMQKFDCDTFFPAIPDSFREVAPDSDMPLGVQEENGIKFEYKILEKHS
# B2: Syngr (protein)
# chain: MDMLNQILSINNGGAYGGGKAGGAFDPLTFAMKPQVVIRALCWLFSVVVFGCISSEGWTEKDGKEYCLYNGDGMACKYGNMVGVFGFLASMGFMGGEFLFERMSSVKSRKRYVMADMGFSALWTFMYFVAFLYLWSQWSSSAPPPLGIGAGSMKTAIWFCLFSIVSWALCALMAYKRFLIGAGDEFTSAFETDPANVVHQQAYGYSMDNDNDQYSASPFGQPQQGGMEQQQSGMEYQQPTY
# B3: esg (protein)
# chain: MHTVEDMLVEKNYSKCPLKKRPVNYQFEAPQNHSNTPNEPQDLCVKKMEILEENPSEELINVSDCCEDEGVDVDHTDDEHIEEEDEDVDVDVDSDPNQTQAAALAAAAAVAAAAAASVVVPTPTYPKYPWNNFHMSPYTAEFYRTINQQGHQILPLRGDLIAPSSPSDSLGSLSPPPHHYLHGRASSVSPPMRSEIIHRPIGVRQHRFLPYPQMPGYPSLGGYTHTHHHHAPISPAYSENSYYSMRSMTPESSCSSSLPEDLSLKHKNLNLNLNTSQPGEQAAAKTGDMSPETMPNASAKKDKNQPPRYQCPDCQKSYSTFSGLTKHQQFHCPAAEGNQVKKSFSCKDCDKTYVSLGALKMHIRTHTLPCKCNLCGKAFSRPWLLQGHIRTHTGEKPFSCQHCHRAFADRSNLRAHLQTHSDIKKYSCTSCSKTFSRMSLLTKHSEGGCPGGSAGSSSSSELNYAGYAEP
# B4: Rpt2 (protein)
# chain: MGQNQSAQGGAGEKKDDKDKKKKYEPPIPTRVGKKKRRAKGPDAAMKLPQVTPHTRCRLKLLKLERIKDYLMMEDEFIRNQERLKPQDEKNEEERSKVDDLRGTPMSVGNLEEIIDDNHAIVSTSVGSEHYVSILSFVDKDQLEPGCSVLLNHKVHAVVGVLSDDTDPMVTVMKLEKAPQETYADIGGLDTQIQEIKESVELPLTHPEYYEEMGIKPPKGVILYGPPGTGKTLLAKAVANQTSATFLRVVGSELIQKYLGDGPKLVRELFRVAEEHAPSIVFIDEIDAVGTKRYDSNSGGEREIQRTMLELLNQLDGFDSRGDVKVIMATNRIETLDPALIRPGRIDRKIEFPLPDEKTKRRIFTIHTSRMTLAEDVNLSELIMAKDDLSGADIKAICTEAGLMALRERRMKVTNEDFKKSKESVLYRKKEGTPEGLYL
# B5: mex1 (protein)
# chain: MCNALCECLKCPGKVVCCCCSCACKMLLSIVFSALLMVVVIGLIVYFTVFYHKDKNTDEVQKQVAQLTPIVKRSIRDYFNKEY
# B6: dan (protein)
# chain: MNIRMGTKGKRPLRSLTPRDKIHAIQRIHDGESKASVARDIGVPESTLRGWCKNEDKLRFMSRQSATDNLCADALGDKMDGGGGGGGGAGGGGLLGPPEKRQRLDGALPLNFSNKLKFDELAFKRSPLNGLDYSTNKNLADLGYNGLPVDYAAFNGGVKAKVFGADINRPAADPSLNAISPLSSLTHLSGLTGISQSPLAISFNELTTNLNLLAQLNPGLAAMSGLNSFPAGAGNLRTPKPSGQTPLQVQSPRSDSGDRSAQGLSVKNWAKQKPGEGQGSLNLSIKNEGKGGDIKSPSPSIAPSQMGGPMTLSNLAEDPLLYWLKSQQTMLGLNPLYPPTIPMGVTSPPIRSSTPQHMSQLAQTPPIPSAPLTPSSTPSGSLDEKNAAWYNWCKAFGASLHTLNPNAATLAALQANQLQQQVATTAAEGGSMGDPSNILYSHLTKETETPSVRSLSSNEQNPEADEATETDLDGEVEPEASGKPEDLSAAGKVMTPSQSPIAHSSGSRSPEPKAKTKTPETTNSTSECKKILDNMLFKMGGMEATGPLMPEQGSSESEGSFQDTSNPHTNNNDVSASNNNNNNNSNKTDEEEKAKYLDCTADEDIEAIRHGEKFLQWLENCSNPRVTAVQLMQLRFLIAAIKSGNETPMIEKSALPEDSEEHAAEEEGSGRGKSRRRK
# B7: Orco (protein)
# chain: MTTSMQPSKYTGLVADLMPNIRAMKYSGLFMHNFTGGSAFMKKVYSSVHLVFLLMQFTFILVNMALNAEEVNELSGNTITTLFFTHCITKFIYLAVNQKNFYRTLNIWNQVNTHPLFAESDARYHSIALAKMRKLFFLVMLTTVASATAWTTITFFGDSVKMVVDHETNSSIPVEIPRLPIKSFYPWNASHGMFYMISFAFQIYYVLFSMIHSNLCDVMFCSWLIFACEQLQHLKGIMKPLMELSASLDTYRPNSAALFRSLSANSKSELIHNEEKDPGTDMDMSGIYSSKADWGAQFRAPSTLQSFGGNGGGGNGLVNGANPNGLTKKQEMMVRSAIKYWVERHKHVVRLVAAIGDTYGAALLLHMLTSTIKLTLLAYQATKINGVNVYAFTVVGYLGYALAQVFHFCIFGNRLIEESSSVMEAAYSCHWYDGSEEAKTFVQIVCQQCQKAMSISGAKFFTVSLDLFASVLGAVVTYFMVLVQLK
# Columns and labels:
# Assay in all cases: MAPPIT interaction score (arbitrary units); higher = stronger binary interaction signal, active = hit call of the paper
# [1] = target: CG42245; details: MAPPIT configuration: N-N; pair source set: RRS
# [2] = target: CG3792; details: MAPPIT configuration: N-C; pair source set: screen_4
# [3] = target: Dpm3; details: MAPPIT configuration: N-C; pair source set: screen_3
# [4] = target: CG42659; details: MAPPIT configuration: N-C; pair source set: screen_4
# [5] = target: Traf-like; details: MAPPIT configuration: N-N; pair source set: Lit-BS-16
# [6] = target: CG3565; details: MAPPIT configuration: N-N; pair source set: DPIM
# [7] = target: CG9588; details: MAPPIT configuration: N-N; pair source set: Lit-BS-16
# [8] = target: Prosalpha2; details: MAPPIT configuration: N-N; pair source set: Lit-BM-16
# [9] = target: Rpn1; details: MAPPIT configuration: N-N; pair source set: Lit-BM-16
# [10] = target: Rpt1; details: MAPPIT configuration: N-C; pair source set: Lit-BM-16
# [11] = target: Rpt6; details: MAPPIT configuration: N-C; pair source set: Lit-BM-16
# [12] = target: CG3651; details: MAPPIT configuration: N-N; pair source set: RRS
# [13] = target: CG42831; details: pair source set: RRS
# [14] = target: CG42512; details: MAPPIT configuration: N-C; pair source set: RRS
# [15] = target: Orco; details: MAPPIT configuration: N-C; pair source set: Lit-BM-16
# 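Note: HEK293T cells with Epo stimulation, STAT-responsive firefly luciferase reporter, fold induction versus unstimulated cells divided by the larger fold induction of two negative controls lacking either bait or prey.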
binder,measurement,setting,value
B1,MAPPIT interaction score,[1],0.497
B2,MAPPIT interaction score,[2],-0.645
same,MAPPIT interaction score,[3],-1.36
B3,MAPPIT interaction score,[4],0.721
same,MAPPIT interaction score,[5],0.713
B4,MAPPIT interaction score,[6],2.71 (active)
same,MAPPIT interaction score,[7],0.822
same,MAPPIT interaction score,[8],2.86 (active)
same,MAPPIT interaction score,[9],6.22 (active)
same,MAPPIT interaction score,[10],1.56
same,MAPPIT interaction score,[11],0.824
B5,MAPPIT interaction score,[12],0.00975
B6,MAPPIT interaction score,[13]; MAPPIT configuration: N-C,0.788
same,MAPPIT interaction score,[13]; MAPPIT configuration: N-N,0.273
B7,MAPPIT interaction score,[14],0.963
same,MAPPIT interaction score,[15],-0.077
